sEH act: increases human soluble epoxide hydrolase activity. activation, % at 2 µM. purified human sEH enzymatic activity, activator screen. 91,000 compounds, 0.04% hits; in the data active = activation above about 37%
CYP2C19 activ: cytochrome P450 2C19 (human) activation; 96,000 tested, under 10 active; AID 1025; recombinant CYP2C19, luciferin-H EGE luminescence; stronger effect = higher value; 0 = fully inhibited enzyme, 1 = untreated enzyme; activation factor at 5 µM;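 active = activation factor of at least 2 at 5 µM in the primary screen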;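 also: 0 = wells with 2.5 mM tranylcypromine and 1 = vehicle-only wells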
Target sequence (P33261 whole entry, looked up): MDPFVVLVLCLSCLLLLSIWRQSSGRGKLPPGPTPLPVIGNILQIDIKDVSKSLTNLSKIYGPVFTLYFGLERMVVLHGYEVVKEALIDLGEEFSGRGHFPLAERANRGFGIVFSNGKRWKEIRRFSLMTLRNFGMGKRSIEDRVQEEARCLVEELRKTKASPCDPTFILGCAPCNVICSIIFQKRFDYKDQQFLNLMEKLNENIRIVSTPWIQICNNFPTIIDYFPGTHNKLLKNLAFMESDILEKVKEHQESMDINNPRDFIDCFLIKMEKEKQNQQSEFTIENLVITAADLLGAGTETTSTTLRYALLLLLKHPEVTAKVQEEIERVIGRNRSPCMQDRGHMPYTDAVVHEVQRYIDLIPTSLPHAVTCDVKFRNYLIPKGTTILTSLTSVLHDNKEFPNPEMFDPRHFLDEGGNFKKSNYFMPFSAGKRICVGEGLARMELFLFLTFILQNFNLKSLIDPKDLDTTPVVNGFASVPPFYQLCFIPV
sEH inh: soluble epoxide hydrolase (human) inhibition | P34913 | recombinant human sEH enzymatic activity assay | inhibition, % at 2 µM | 91,000 compounds, 0.34% hits | AID 707; in the data active = inhibition above about 80%
CYP2C9 inh: inhibitors of human CYP2C9. CYP2C9 Supersomes, luciferin-H conversion, luminescence. inhibition, % at 5 µM. 96,000 compounds, 20% hits. AID 777;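 active = blocking of liver enzyme CYP2C9 beyond about 50% at 5 µM, limit read from the data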
CYP2C19 inhib: human CYP2C19 inhibition; inhibition, % at 5 µM; CYP2C19 Supersomes, luciferin-H EGE luminescence, 30 min; P33261; 96,000 compounds, 21% hits;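 active = CYP2C19 inhibition above a set limit at 5 µM in the primary screen, cut at about 50% in these data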;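 also: plate controls were negative control wells for no effect and 2.5 mM tranylcypromine positive control for full effect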
CYP2C9 activ: activators of human CYP2C9; P11712; recombinant CYP2C9, luciferin-H conversion, luminescence; stronger effect = higher value; factor 1 = untreated enzyme, 0 = blocked; activation factor at 5 µM; 96,000 compounds, 1.4% hits;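 active = activation factor of 2 or more for CYP2C9 at a 5 µM dose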;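 also: 0 = sulfaphenazole-blocked wells and 1 = vehicle-only wells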
Active calls of the source: *; . = no result shown. Only some compounds are listed: those with a hit (about 27% of all), similar ones and a draw of the others.

SMILES	sEH act	CYP2C19 activ	sEH inh	CYP2C9 inh	CYP2C19 inhib	CYP2C9 activ
O=C(c1ccc(CN2CCc3ccccc3C2)cc1)N1CCN(c2ccc(F)cc2)CC1	-4	.	3	.	.	.
Cc1nc2nc(C)c(CCC(=O)N3CCOCC3)c(C)n2n1	0	1	-2	10	0	0.9
CC(C)Cc1nc(S(=O)(=O)c2ccc(Cl)cc2)c(N2CCOCC2)o1	-1	0.4	0	4	57*	1
NS(=O)(=O)c1ccc(CCNC(=O)Nc2ccc(Cl)c(Cl)c2)cc1	-64	0.7	64	34	34	0.7
O=S(=O)(c1ccc(Cl)s1)N1CCCc2cccc(O)c21	-9	0.3	10	15	72*	0.9
O=C(/C=C/c1ccc(Cl)cc1)N1CCN(c2ncccn2)CC1	-4	0.9	2	10	10	0.9
COc1ccc(-c2n[nH]c(C(F)(F)F)c2-c2cc3ccccc3o2)c(O)c1	15	0.8	-13	90*	20	0.1
c1ccc(CSc2nnc(-c3cccs3)n2Cc2ccco2)cc1	-8	.	11	.	.	.
CN(CC(=O)O)S(=O)(=O)c1cc(Cl)ccc1Cl	4	0.9	-2	-1	6	1
O/N=C1/CCSc2ccccc21	-2	1	-1	-9	-3	1.1
CCCCOc1[nH]c2nc(-c3ccco3)n(Cc3ccco3)c(=N)c2c1C#N	-7	0.4	4	81*	61*	0.2
COC(=O)c1c(-n2cnnn2)sc(C)c1C	.	0.9	.	2	10	1
CSCSC1=C(C#N)C(c2ccc(Cl)cc2)C(C(C)=O)=C(C)N1 (centres undefined)	2	0	1	100*	98*	0
CC(=O)OCc1c(COC(C)=O)[n+](=O)c2ccccc2n1[O-]	1	0.9	-2	6	9	0.9
CCCCNC(=O)CS(=O)Cc1nc(-c2cccc(Cl)c2)oc1C (centres undefined)	.	0.6	.	62*	45	0.4
COc1ccc(CCNC(=O)C2CCN(S(=O)(=O)c3ccc(-n4cnnn4)cc3)CC2)cc1OC	12	0.7	-18	29	31	0.7
O=C(Nc1cccc(Cl)c1)N1CCN(c2ncccn2)CC1	-18	0.1	20	56*	89*	0.4
O=C(N/N=C\c1cc(Br)cs1)C1COc2ccccc2O1 (centres undefined)	6	0.9	-3	13	10	0.9
N#Cc1ccc(-c2ccc3c(c2)OCO3)nc1SCC(=O)OCc1ccccc1	-1	1.2	1	92*	-24	0.1
O=[N+]([O-])c1cccc(C(=Nc2ccccc2Cl)NO)c1	6	0.1	-3	62*	87*	0.4
CC(C)Cn1cc(C(=O)NCc2cccs2)c2c3ccccc3n(C)c2c1=O	-20	1.1	18	17	-8	0.8
Cn1c(SCc2nc3ccccc3[nH]2)nnc1-c1cnccn1	.	0.7	.	8	34	0.9
CN(c1ccccc1)S(=O)(=O)c1ccc(NC(=S)Nc2ccccc2)cc1	6	0.8	-1	60*	17	0.4
COC(=O)c1[nH]c2c(c1C)C(=O)CC(c1cccs1)C2 (centres undefined)	0	0.6	0	38	44	0.6
O=C1NC(c2ccccc2)=C(c2ccc3ccccc3n2)C(c2ccncc2)N1 (centres undefined)	-12	0.2	10	89*	83*	0.1
SMILES	sEH act	CYP2C19 activ	sEH inh	CYP2C9 inh	CYP2C19 inhib	CYP2C9 activ
O=C(CN(Cc1ccccc1F)C(=O)Cn1nnc(-c2cccs2)n1)NCC1CCCO1 (centres undefined)	-2	0.3	0	63*	68*	0.4
COc1nc(N(CC(N)=O)S(=O)(=O)c2ccccc2)nc(C)c1Cl	17	.	-11	.	.	.
COC(=O)c1ccccc1NC(=O)C12CC3CC(C1)CC(n1cnc(Cl)n1)(C3)C2	-2	.	5	.	.	.
Nc1cc(C(=O)OCC(=O)NCC2CCCO2)ccc1Cl (centres undefined)	-11	0.4	11	22	56*	0.8
COc1ccc(OC)c(C2CC(=O)N3CN(c4cccc(Cl)c4C)CSC3=C2C#N)c1 (centres undefined)	-8	0.7	7	97*	31	0
COc1cccc(C2CC(c3c(-c4ccccc4)c4cc(Cl)ccc4[nH]c3=O)=NN2S(C)(=O)=O)c1OC (centres undefined)	9	0.8	-9	51*	24	0.5
CCc1nnc(NC(=O)C2Cc3ccccc3CN2S(=O)(=O)c2ccc(C)cc2)s1 (centres undefined)	0	0	2	64*	99*	0.4
COc1ccc(-c2cc(-c3ccc(OC)cc3)c(C#N)c(SC)n2)cc1	11	.	-5	.	.	.
Cc1cc(C(=O)CSc2nnc(Nc3ccccc3F)s2)c(C)n1CC1CCCO1 (centres undefined)	-2	0.5	1	56*	53*	0.4
CCc1ccc(/C=N/NC(=O)c2cc(C3CC3)nc3ccccc23)s1	5	0.8	-3	81*	25	0.2
CC(OC(=O)CCc1nc2ccccc2c(=O)[nH]1)C(=O)NCc1ccc2c(c1)OCO2 (centres undefined)	0	.	1	.	.	.
O=C(c1cccc(S(=O)(=O)N2CCCC2)c1)N1CCN(c2ccccc2F)CC1	-44	0.1	46	80*	93*	0.2
O=C(N/C(=N\O)c1ccccc1)Nc1ccc(Cl)cc1	-13	0.4	13	56*	64*	0.4
O=C(CN1C(=O)CCSc2ccccc21)Nc1ccc2c(c1)OCO2	.	0.1	.	70*	90*	0.3
COc1ccc(C2c3c(oc4ccc(C)cc4c3=O)C(=O)N2c2cc(C)ccn2)cc1OC (centres undefined)	-3	0.9	2	64*	8	0.4
COCCOC(=O)C1=C(C)N=C2SCCC(=O)N2C1c1ccc(C(=O)OC)cc1 (centres undefined)	1	0	1	66*	98*	0.3
O=C(CCSc1nc2cc(Cl)ccc2o1)N1CCOCC1	-2	0.7	2	-17	35	1.2
COc1ccc(-c2nnc(SC(C)C(=O)Nc3nccs3)n2Cc2ccccc2)cc1OC (centres undefined)	4	0.6	-4	56*	44	0.4
O=C(c1ccc(NS(=O)(=O)c2ccccc2)cc1)N1CCCC1	-5	0.2	8	93*	76*	0.1
CC(C)C1S/C(=N/N=C/c2cccs2)NC1=O (centres undefined)	-8	0.9	8	21	6	0.8
CN(C1=C(N2CCCCC2)C(=O)c2ccccc2C1=O)c1ccccc1	3	0.1	-5	90*	95*	0.1
CC(O)c1nc2ccccc2n1CCOc1ccccc1 (centres undefined)	5	.	-4	.	.	.
COc1ccc(C)cc1NC(=O)C1CCCN(S(=O)(=O)c2cnc[nH]2)C1 (centres undefined)	.	0.4	.	62*	64*	0.4
COc1ccc(Cc2noc(COc3ccc(Cl)cc3)n2)cc1	-5	0.7	8	17	28	0.8
CCN1CCN(c2ncc(C(=O)N3CCCc4ccccc43)c3ccccc23)CC1	.	0.2	.	26	81*	0.7

Screening results (PubChem BioAssay)
